Counter-ions that a name gives are not always drawn. ± gives the standard deviation of the averaged measurements.
Test system: E. coli TESEC Alr+ wild-type control
Experiment: growth (OD600 after 10 h); higher = more growth (less inhibition)
Conditions: compound 0.1 mM; raw OD600 reference: median of DMSO wells 0.49, cell-free background 0.052
Method: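 TESEC Mtb Alr E. coli (ΔaraC ΔtolC ΔentC Δalr ΔdadX, arabinose-inducible Mtb Alr) or the Alr+ wild-type control strain, grown in defined M9-fructose medium without D-alanine in 96-well plates with Prestwick library compounds at 0.1 mM and 1% DMSO. Low Alr induction is 0.1 µM arabinose and high induction is 10 mM arabinose.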

Row | Structure (SMILES) | growth
1 | CN1CCc2cccc3c2[C@H]1Cc1ccc(O)c(O)c1-3 [R(-) Apomorphine hydrochloride hemihydrate] | 0.467 ± 0.025
2 | CN1CCCN(C(c2ccccc2)c2ccc(Cl)cc2)CC1 (stereo not given) [Homochlorcyclizine dihydrochloride] | 0.498 ± 0.047
3 | Cc1ncc(CO)c(CO)c1O [Pyridoxine hydrochloride] | 0.544 ± 0.025
4 | O=C(NCC(O)CO)c1c(I)c(C(=O)NCC(O)CO)c(I)c(N(CCO)C(=O)CO)c1I (stereo not given) [Ioversol] | 0.452 ± 0.008
5 | C[C@@H]1[C@H](O)[C@@H](C)/C=C/C=C/C=C/C=C/C=C/C=C/C=C/[C@H](O[C@@H]2O[C@H](C)[C@@H](O)[C@H](N)[C@@H]2O)C[C@@H]2O[C@](O)(C[C@@H](O)C[C@@H](O)[C@H](O)CC[C@@H](O)C[C@@H](O)CC(=O)O[C@H]1C)C[C@H](O)[C@H]2C(=O)O [Amphotericin B] | 0.532 ± 0.087
6 | C=Cc1c(C)c2cc3nc(cc4[nH]c(cc5nc(cc1[nH]2)C(C)=C5CCC(=O)O)c(CCC(=O)OC)c4C)[C@@]1(C)C3=CC=C(C(=O)OC)C1C(=O)OC.C=Cc1c(C)c2cc3nc(cc4[nH]c(cc5nc(cc1[nH]2)C(C)=C5CCC(=O)OC)c(CCC(=O)O)c4C)[C@@]1(C)C3=CC=C(C(=O)OC)C1C(=O)OC (stereo not given in full) [Verteporfin] | 0.5678 ± 0.0038
7 | CC(C)C[C@H](NC(=O)[C@@H](O)[C@H](N)Cc1ccccc1)C(=O)O [Ubenimex] | 0.528 ± 0.089
8 | CC(COc1ccccc1)N(CCCl)Cc1ccccc1 (stereo not given) [Phenoxybenzamine hydrochloride] | 0.673 ± 0.025
9 | CN(C)CCCOc1nn(Cc2ccccc2)c2ccccc12 [Benzydamine hydrochloride] | 0.452 ± 0.0099
10 | CC1CS(=O)(=O)CCN1/N=C/c1ccc([N+](=O)[O-])o1 (stereo not given) [Nifurtimox] | 0.354 ± 0.021
11 | NCC[C@H](O)C(=O)N[C@@H]1C[C@H](N)[C@@H](O[C@H]2O[C@H](CN)[C@@H](O)[C@H](O)[C@H]2O)[C@H](O)[C@H]1O[C@H]1O[C@H](CO)[C@@H](O)[C@H](N)[C@H]1O [Amikacin hydrate] | 0.0539 ± 0.00071
12 | Cc1cn([C@H]2C[C@H](N=[N+]=[N-])[C@@H](CO)O2)c(=O)[nH]c1=O [Zidovudine, AZT] | 0.199 ± 0.0087
13 | NC1CCN(c2nc3c(cc2F)c(=O)c(C(=O)O)cn3-c2ccc(F)cc2F)C1 (stereo not given) [Tosufloxacin hydrochloride] | 0.0604 ± 0.0041
14 | CC[C@H](C)C(=O)O[C@H]1C[C@H](O)C=C2C=C[C@H](C)[C@H](CC[C@@H](O)C[C@@H](O)CC(=O)O)[C@H]21 [Pravastatin] | 0.455 ± 0.03
15 | CC(NCCC(c1ccccc1)c1ccccc1)c1ccccc1 (stereo not given) [Fendiline hydrochloride] | 0.0558 ± 0.011
16 | CCN1CCCC(OC(=O)C(c2ccccc2)c2ccccc2)C1 (stereo not given) [Piperidolate hydrochloride] | 0.555 ± 0.023
17 | COc1ccc(C(=O)NCc2ccc(OCCN(C)C)cc2)cc1OC [Itopride] | 0.475 ± 0.063
18 | CCCCOc1ccc(C(=O)CCN2CCCCC2)cc1 [Dyclonine hydrochloride] | 0.449 ± 0.034
19 | CC(C)C(=O)c1c(C(C)C)nn2ccccc12 [Ibudilast] | 0.49 ± 0.013
20 | CC(O)(P(=O)(O)O)P(=O)(O)O [Etidronic acid, disodium salt] | 0.578 ± 0.046
21 | Nc1ccc(O)c(C(=O)O)c1 [Mesalamine] | 0.554 ± 0.11
22 | CC=CC1=C(C(=O)O)N2C(=O)[C@@H](NC(=O)[C@H](N)c3ccc(O)cc3)[C@H]2SC1 [Cefprozil] | 0.543 ± 0.068
23 | O=C(OCC(O)CO)c1ccccc1Nc1ccnc2cc(Cl)ccc12 (stereo not given) [Glafenine hydrochloride] | 0.374 ± 0.0054
24 | CC1Cc2ccccc2N1NC(=O)c1ccc(Cl)c(S(N)(=O)=O)c1 (stereo not given) [Indapamide] | 0.497 ± 0.015
25 | CN(C)CCN1C(=O)c2ccccc2N(C)c2ccccc21 [Dibenzepine hydrochloride] | 0.608 ± 0.13
26 | CO[C@@]1(NC(=O)Cc2cccs2)C(=O)N2C(C(=O)O)=C(COC(N)=O)CS[C@@H]21 [Cefoxitin sodium salt] | 0.0458 ± 0.00061
27 | CCC1(c2ccccc2)NC(=O)N(C)C1=O (stereo not given) [Mephenytoin] | 0.501 ± 0.091
28 | CCN(CC)CC#CCOC(=O)C(O)(c1ccccc1)C1CCCCC1 (stereo not given) [Oxybutynin chloride] | 0.41 ± 0.043
29 | COC(=O)[C@H](c1ccccc1Cl)N1CCc2sccc2C1 [Clopidogrel] | 0.3176 ± 0.0024
30 | CN(C)CCOc1ccc(/C(=C(/CCCl)c2ccccc2)c2ccccc2)cc1 [Toremifene] | 0.0478 ± 0.00064

— the supplement of paper PMC9262897, “Low-cost anti-mycobacterial drug discovery using engineered E. coli” (Nature Communications, 2022)
